About 83,000 compounds went through this panel and 20% of them were active in at least one assay; those are over-represented in the sample as a whole.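 Single-dose data. Exposure time 48 hours. Values below 10 considered active.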 A number with no mark means an inactive call. Active and inactive are the calls of the source.
test system: NCI/ADR-RES ovarian; experiment: NCI-60 one-dose screen, 48 h (100 = growth as untreated, 0 = no growth, -100 = all killed); conditions: 10 µM

SMILES	growth
CCOC(=O)C1=C(N)N(c2ccccc2)C2=C(C(=O)CC(C)(C)C2)C1c1ccccc1OC (stereo unspecified)	96.6%
COc1cc(C2CC(c3ccc(C)cc3)=Nc3c(N)nc(N)nc3N2)ccc1Oc1nc(Nc2ccc(F)cc2)nc(N(C)C)n1 (stereo unspecified)	51.7%
CC(=O)Nc1ccc(-c2cn(-c3cccc(C(=O)Nc4ccc(Cl)c(C(F)(F)F)c4)c3)nn2)cn1	41.6%
Cc1cc(C(F)(F)F)ccc1C(=O)Nc1sc2c(c1C#N)CCC(=O)C2	-24.8% (active)
COc1ccc(OC)c(/C=N/NC(=O)c2ccc3nc(-c4ccc(Cl)cc4)[nH]c3c2)c1	88.8%
Cc1ccc(-c2cc(C(=O)N=Nc3c(O)[nH]c4ccc(Br)cc34)c3ccccc3n2)cc1	55%
COc1ccccc1C(=O)NNC(=O)CSc1nc2c(c(=O)[nH]1)CCCC2	104%
CC(=O)NS(=O)(=O)c1ccc(NC(=O)CSC2=NC(c3ccccc3)C(C(C)=O)=C(C)N2)cc1 (stereo unspecified)	99.6%
Nc1nc(-c2ccccc2)cs1	28.5%
COC(=O)c1c(C(=O)OC)c2n(c1C)[C@@H]([C@@H](C)[C@H]1CC[C@H]3[C@@H]4CCC5=CC(=O)CC[C@]5(C)[C@H]4CC[C@]13C)SC2	7.08% (active)
C/C(=N\N=C\c1ccc(Cl)c([N+](=O)[O-])c1)c1ccc2c(c1)Nc1ccccc1S2	11.7%
N#Cc1c(-c2ccc(Cl)cc2)cc(-c2ccccc2)nc1OCc1ccccc1	76%
COc1cccc(/C=N/NC(=O)c2ccc3nc(-c4ccc(Cl)cc4)[nH]c3c2)c1O	50.7%
COc1ccc(/C(CSc2nnc(-c3c[nH]c4ccccc34)n2-c2ccccc2)=N/O)cc1	38.2%

test system: T-47D breast; experiment: as above; conditions: 10 µM

SMILES	growth
O=S(=O)(Nc1ncccn1)c1ccc(-n2c(-c3ccccc3)nc(-c3ccccc3)c2-c2ccccc2)cc1	52.2%
COc1ccc(-c2cc(-c3cc(C(=O)c4ccccc4)n4ccc(C)cc34)nc(N)c2C#N)cc1	65.1%
N#Cc1ccc(NC(=O)CSc2ccc(-c3ccc(Br)cc3)nn2)cc1	46.9%
CCCn1c(O)c(N=Nc2nc(-c3cc4ccccc4oc3=O)cs2)c2cc(Br)ccc21	98.8%
COc1cc2oc(-c3cccc(C(=O)Nc4ccc(Cl)cc4)c3)cc(=O)c2c(OCCNC(=O)CNC(=O)OC(C)(C)C)c1OC	59%
CCCCOc1ccc(Nc2nc3ccccc3nc2Nc2ccc(OCCCC)cc2)cc1	79%
COc1cc(NC(=O)CSc2nnc(-c3ccc4nc(-c5ccc(Cl)cc5)[nH]c4c3)o2)cc(OC)c1OC	13.2%
O=C(NO)c1ccc(CNC(=O)[C@H]2Cc3c([nH]c4ccccc34)[C@H](c3ccc(Cl)cc3)N2)cc1	-2.39% (active)
N#Cc1c(NC(=O)c2ccc(C(F)(F)F)c(Cl)c2)sc2c1CCC(=O)C2	-53% (active)
O=C(Cc1ccc2c(c1)CN(C1CCC(=O)NC1=O)C2=O)NCc1cccc2ccccc12 (stereo unspecified)	-4.86% (active)
CCOC(=O)CNC(=O)CN(Cc1ccccc1)C(=O)[C@@]1(C)CCC[C@]2(C)[C@H]3C[C@H]4C(C(C)C)=C[C@]3(CC[C@H]21)[C@@H]1C(=O)OC(=O)[C@@H]14	67.4%
O=C(NCCCCCCCCCC[P+](c1ccccc1)(c1ccccc1)c1ccccc1)c1ccc(-n2nc(-c3ccccc3O)nc2-c2ccccc2O)cc1	-51.9% (active)
COc1ccc2[nH]c(=O)c(CSc3ccc(Nc4nccc(-c5ccc(Cl)cc5)n4)cc3)cc2c1	78.6%
CCOC(=O)C1=C(N)N(c2ccccc2)C2=C(C(=O)CC(C)(C)C2)C1c1ccccc1OC (stereo unspecified)	92.7%
COc1cccc2nc(Nc3cccc(NC(=O)c4ccc(CN5CCCN(C)CC5)c(C(F)(F)F)c4)c3)ccc12	-55.9% (active)
COc1cc(C2CC(c3ccc(C)cc3)=Nc3c(N)nc(N)nc3N2)ccc1Oc1nc(Nc2ccc(F)cc2)nc(N(C)C)n1 (stereo unspecified)	64.5%
CC(=O)Nc1ccc(-c2cn(-c3cccc(C(=O)Nc4ccc(Cl)c(C(F)(F)F)c4)c3)nn2)cn1	16.3%
Cc1cc(C(F)(F)F)ccc1C(=O)Nc1sc2c(c1C#N)CCC(=O)C2	-34% (active)
COc1ccc(OC)c(/C=N/NC(=O)c2ccc3nc(-c4ccc(Cl)cc4)[nH]c3c2)c1	38.2%

SMILES	growth
CC1=N/C(=C\c2ccc(N(C)C)cc2)C(=O)N1CCc1ccc(S(N)(=O)=O)cc1	83.2%
Cc1ccc(-c2cc(C(=O)N=Nc3c(O)[nH]c4ccc(Br)cc34)c3ccccc3n2)cc1	75.2%
COc1ccccc1C(=O)NNC(=O)CSc1nc2c(c(=O)[nH]1)CCCC2	81.2%
C=C1CCC2C3(C)COC(c4cccc(F)c4)OC3CCC2(C)C1CC(O)C1=CCOC1=O (stereo unspecified)	37.9%
C=C1CCC2C3(C)COC(c4c(F)cccc4F)OC3CCC2(C)C1C/C=C1/C(=O)OCC1O (stereo unspecified)	1.57% (active)
Nc1nnc(-c2c[nH]c3ccc(F)cc23)c(-c2c[nH]c3ncccc23)n1	31.7%
CC(=O)NS(=O)(=O)c1ccc(NC(=O)CSC2=NC(c3ccccc3)C(C(C)=O)=C(C)N2)cc1 (stereo unspecified)	99.7%
COC1=C[C@@]23CCC(=O)N2CCc2cc4c(cc2[C@H]3[C@H]1OC(=O)C(C)(C)O)OCO4	91.6%
Nc1nc(-c2ccccc2)cs1	16.3%
COC(=O)c1c(C(=O)OC)c2n(c1C)[C@@H]([C@@H](C)[C@H]1CC[C@H]3[C@@H]4CCC5=CC(=O)CC[C@]5(C)[C@H]4CC[C@]13C)SC2	4.62% (active)
C/C(=N\NC(N)=S)c1ccc(Nc2nc(SC(C)C)nc(-c3ccccc3)c2C#N)cc1	57.3%
COc1ccc(-c2cc(-c3cc(C(=O)c4ccc(Br)cc4)n4ccc(C)cc34)nc(N)c2C#N)cc1	82.8%
CC(=O)Nc1ccc(-n2cnc3cc(-c4ccc(NS(C)(=O)=O)cc4)ccc32)cc1	63.2%
O=c1cc(-c2ccccc2)oc2cc(OCCCCNCc3ccccc3)cc(O)c12	-70.7% (active)
C/C(=N\N=C\c1ccc(Cl)c([N+](=O)[O-])c1)c1ccc2c(c1)Nc1ccccc1S2	41.3%
N#Cc1c(-c2ccc(Cl)cc2)cc(-c2ccccc2)nc1OCc1ccccc1	52.3%
COc1cccc(/C=N/NC(=O)c2ccc3nc(-c4ccc(Cl)cc4)[nH]c3c2)c1O	-33.2% (active)
COc1ccc(/C(CSc2nnc(-c3c[nH]c4ccccc34)n2-c2ccccc2)=N/O)cc1	10.4%

Reference: PubChem BioAssay (NCI)
